Source: PubChem BioAssay
The source made the active and inactive calls.

Key:
Albumin (Bos taurus) = Albumin (Bos taurus) (UniProt P02769); experiment: bovine serum albumin binders on microarray, profiling panel, artefact control for SMM control protein annotation, biochemical, small-molecule microarray, Alexa647 label, 635/667 nm fluorescence (AID 1118); conditions: BSA-A647 binding, fluorescence 635 nm, higher = more signal;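 also: score merges 667 nm emission intensity and signal-to-noise per printed compound spot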
[1] = small-molecule microarray binders of probe aXIP, primary screen, biochemical, NeuroSMM set, 635/667 nm fluorescence (AID 1119); conditions: higher = more signal, called active from +8 up or from −8 down;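 also: probe is the protein aXip251-270 applied at 1 µg/mL to compound-printed slides; binding of probe to printed compounds measured as 667 nm fluorescence plus signal to noise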
[2] = small-molecule binders of probe aNOTCH3, primary screen, biochemical, small-molecule microarray, 635/667 nm fluorescence (AID 1120); conditions: higher = more signal;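 also: probe is a biotin-tagged antibody raised against NOTCH3 rather than NOTCH3 protein; score merges spot fluorescence near 667 nm with spot signal to noise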
[3] = small-molecule binders of probe aNOTCH2, primary screen, biochemical, small-molecule microarray, 635/667 nm fluorescence (AID 1121); conditions: higher = more signal;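 also: score merges feature fluorescence read at 667 nm with its signal to noise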
[4] = biological target: Carbonic anhydrase 2 (Homo sapiens) (UniProt P00918); experiment: CAII small-molecule binders, profiling panel, biochemical, small-molecule microarray, Alexa647-labelled CAII (AID 1122); conditions: CAII-A647 binding fluorescence, higher = more signal
[5] = COS7 lysate on small-molecule microarray, probe aHis, 635 nm (AID 1123); conditions: COS7 cell lysate, fluorescence, higher = more signal;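 also: z-score combines 667nm fluorescence intensity with signal-to-noise per printed compound spot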
[6] = compound binding in COS7 lysate, probe aLAP1, primary screen, cell lysate, small-molecule microarray (AID 1124); conditions: probe aLAP1, fluorescence, higher = more signal;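 also: lysate comes from COS7 cells expressing LAP1 and is applied at 0.3 µg/mL; score merges spot fluorescence near 667 nm with signal-to-noise over triplicate slides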
Sam68 (KHDRBS1) = experiment: Sam68 small-molecule binders, primary screen, biochemical, small-molecule microarray, 635 nm fluorescence (AID 1125); conditions: small-molecule microarray binding, higher = more signal;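 also: score merges 667 nm channel intensity with signal to noise over triplicate slides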
[7] = tested on: Chordin-like protein 2 (CHRDL2); experiment: CHRDL2 small-molecule binders, primary screen, biochemical, small-molecule microarray, 635 nm fluorescence (AID 1126); conditions: small-molecule microarray binding, fluorescence 635 nm; higher = more signal;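 also: printed compound slides probed with Chrdl2 protein at 4 µg/mL for 1 h at 4 C; score merges 667 nm emission intensity with signal to noise over three replicate slides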
[8] = biological target: Concanavalin-A (Canavalia ensiformis) (UniProt P02866); experiment: ConA small-molecule binders, primary screen, artefact control for SMM control protein annotation, biochemical, small-molecule microarray, Alexa647 label, 635 nm (AID 1127); conditions: ConA-A647 binding fluorescence, higher = more signal;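 also: z combines 667 nm emission intensity with signal-to-noise across three replicate slides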
[9] = anti-His antibody binders, primary screen, artefact control for SMM control protein annotation, biochemical, small-molecule microarray, 635 nm fluorescence (AID 1128); conditions: anti-His Alexa647 antibody binding, higher = more signal;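 also: score merges feature fluorescence with signal-to-noise for each printed compound spot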
[10] = tested on: Human papillomavirus type 1a E7 protein (residues 1-88); experiment: HPV1a E7 small-molecule binders, primary screen, biochemical, small-molecule microarray, residues 1-88, 635 nm (AID 1129); conditions: small-molecule microarray binding, fluorescence 635 nm; higher = more signal
[11] = biological target: Focal adhesion kinase 1 (Homo sapiens) (UniProt Q05397); experiment: small-molecule microarray binders of FAK, primary screen, biochemical, 635/667 nm fluorescence, BSA, DTT (AID 1130); conditions: PTK2 binding, 635 nm fluorescence, higher = more signal;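 also: composite of spot emission at 667 nm and signal to noise over triplicate slides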
[12] = tested on: Fibrinogen (Alexa647-labelled); experiment: fibrinogen binders on compound microarrays, profiling panel, artefact control for SMM control-protein annotation, biochemical, small-molecule microarray, 635/667 nm fluorescence (AID 1131); conditions: fibrinogen-A647 binding fluorescence, higher = more signal;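 also: z-score merges 667 nm fluorescence with per-spot signal-to-noise over triplicate slides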
[13] = biological target: Follistatin (Homo sapiens) (UniProt P19883); experiment: follistatin binders on small-molecule microarrays, primary screen, biochemical, small-molecule microarray, 635/667 nm fluorescence (AID 1132); conditions: FST binding, 635 nm fluorescence, higher = more signal
[14] = biological target: Fibroblast growth factor 2 (Homo sapiens) (UniProt P09038); experiment: FGF2 binders on small-molecule microarrays, primary screen, biochemical, small-molecule microarray, 635/667 nm fluorescence (AID 1133); conditions: small-molecule microarray binding, FGF2, fluorescence 635/667; higher = more signal
[15] = mitochondrial membrane potential change in A549 cells, profiling panel, cell-based, JC-1 fluorescence, basal, 24 h, 100 nL (AID 1138); conditions: higher = more signal;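 also: A549 lung adenocarcinoma cells under basal conditions with no added stimulus; test concentration not given here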
Lefty1 = Lefty1 binders on small-molecule microarrays, primary screen, biochemical, small-molecule microarray, 635/667 nm fluorescence (AID 1139); conditions: small-molecule microarray binding, fluorescence 635/667; higher = more signal
[16] = tested on: wheat germ agglutinin (Triticum aestivum), Alexa647-labelled; experiment: wheat germ agglutinin binders on compound microarrays, profiling panel, artefact control for SMM control-protein annotation, biochemical, small-molecule microarray, 635/667 nm fluorescence (AID 1140); conditions: WGA-A647 binding, 635 nm fluorescence, higher = more signal;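 also: score merges 667 nm feature emission with signal to noise over triplicate slides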
[17] = biological target: Luciferin 4-monooxygenase (Photinus pyralis) (UniProt P08659); experiment: firefly luciferase enzyme inhibitors, primary screen, biochemical, luminescence, purified enzyme, 2006 set (AID 1141); conditions: SteadyGlo luminescence, 30 min, higher = more signal, called active from +8 up or from −8 down;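 also: cell-free assay with purified firefly luciferase at 100 ng per well in PBS; test concentration not given here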
Luciferin 4-monooxygenase (Photinus pyralis), sequence (P08659 whole entry, looked up): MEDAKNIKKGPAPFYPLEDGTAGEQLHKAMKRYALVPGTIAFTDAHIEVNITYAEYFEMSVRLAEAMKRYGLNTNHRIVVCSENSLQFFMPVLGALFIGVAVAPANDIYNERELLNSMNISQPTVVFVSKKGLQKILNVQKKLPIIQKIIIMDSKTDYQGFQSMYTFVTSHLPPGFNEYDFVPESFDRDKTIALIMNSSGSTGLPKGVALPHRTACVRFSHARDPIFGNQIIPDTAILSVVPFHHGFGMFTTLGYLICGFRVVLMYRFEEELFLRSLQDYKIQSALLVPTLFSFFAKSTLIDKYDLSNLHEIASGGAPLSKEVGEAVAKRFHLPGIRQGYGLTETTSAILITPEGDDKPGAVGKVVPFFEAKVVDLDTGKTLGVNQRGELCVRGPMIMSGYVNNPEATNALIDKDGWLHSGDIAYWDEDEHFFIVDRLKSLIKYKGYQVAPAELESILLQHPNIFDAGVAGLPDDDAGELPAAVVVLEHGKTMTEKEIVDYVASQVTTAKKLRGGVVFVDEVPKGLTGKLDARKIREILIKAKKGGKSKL

Albumin (Bos taurus), sequence (P02769 whole entry, looked up): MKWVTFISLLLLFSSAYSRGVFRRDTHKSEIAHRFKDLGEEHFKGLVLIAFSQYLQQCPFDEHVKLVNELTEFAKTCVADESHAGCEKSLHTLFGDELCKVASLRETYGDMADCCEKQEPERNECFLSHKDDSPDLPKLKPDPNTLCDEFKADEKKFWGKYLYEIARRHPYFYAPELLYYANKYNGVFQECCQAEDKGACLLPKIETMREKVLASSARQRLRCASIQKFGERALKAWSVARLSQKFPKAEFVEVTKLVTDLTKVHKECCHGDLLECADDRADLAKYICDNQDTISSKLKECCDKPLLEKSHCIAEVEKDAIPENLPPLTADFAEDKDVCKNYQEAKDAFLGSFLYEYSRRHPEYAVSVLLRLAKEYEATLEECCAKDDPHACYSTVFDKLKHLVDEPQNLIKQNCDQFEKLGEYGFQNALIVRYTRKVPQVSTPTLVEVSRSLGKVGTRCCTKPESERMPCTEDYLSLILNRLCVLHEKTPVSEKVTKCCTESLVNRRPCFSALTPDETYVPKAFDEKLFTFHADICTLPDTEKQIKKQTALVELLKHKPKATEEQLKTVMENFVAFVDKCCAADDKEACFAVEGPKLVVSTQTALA
Concanavalin-A (Canavalia ensiformis), sequence (P02866 whole entry, looked up): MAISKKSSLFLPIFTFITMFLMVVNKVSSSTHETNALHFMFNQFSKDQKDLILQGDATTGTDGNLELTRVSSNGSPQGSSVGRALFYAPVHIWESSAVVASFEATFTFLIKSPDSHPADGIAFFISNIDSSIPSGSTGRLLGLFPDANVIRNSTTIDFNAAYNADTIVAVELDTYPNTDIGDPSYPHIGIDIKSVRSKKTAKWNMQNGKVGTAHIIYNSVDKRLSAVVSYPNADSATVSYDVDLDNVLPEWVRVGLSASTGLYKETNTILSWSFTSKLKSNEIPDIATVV
Follistatin (Homo sapiens), sequence (P19883 whole entry, looked up): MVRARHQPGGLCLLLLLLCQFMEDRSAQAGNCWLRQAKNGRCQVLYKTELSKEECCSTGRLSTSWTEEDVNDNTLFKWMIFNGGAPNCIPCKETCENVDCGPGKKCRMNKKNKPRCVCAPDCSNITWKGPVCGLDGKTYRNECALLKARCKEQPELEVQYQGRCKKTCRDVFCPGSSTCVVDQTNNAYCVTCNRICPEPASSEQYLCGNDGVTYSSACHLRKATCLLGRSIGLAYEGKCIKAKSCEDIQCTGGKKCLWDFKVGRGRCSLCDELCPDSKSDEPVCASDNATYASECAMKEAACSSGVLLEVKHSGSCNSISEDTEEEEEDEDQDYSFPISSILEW
Focal adhesion kinase 1 (Homo sapiens), sequence (Q05397 whole entry, looked up): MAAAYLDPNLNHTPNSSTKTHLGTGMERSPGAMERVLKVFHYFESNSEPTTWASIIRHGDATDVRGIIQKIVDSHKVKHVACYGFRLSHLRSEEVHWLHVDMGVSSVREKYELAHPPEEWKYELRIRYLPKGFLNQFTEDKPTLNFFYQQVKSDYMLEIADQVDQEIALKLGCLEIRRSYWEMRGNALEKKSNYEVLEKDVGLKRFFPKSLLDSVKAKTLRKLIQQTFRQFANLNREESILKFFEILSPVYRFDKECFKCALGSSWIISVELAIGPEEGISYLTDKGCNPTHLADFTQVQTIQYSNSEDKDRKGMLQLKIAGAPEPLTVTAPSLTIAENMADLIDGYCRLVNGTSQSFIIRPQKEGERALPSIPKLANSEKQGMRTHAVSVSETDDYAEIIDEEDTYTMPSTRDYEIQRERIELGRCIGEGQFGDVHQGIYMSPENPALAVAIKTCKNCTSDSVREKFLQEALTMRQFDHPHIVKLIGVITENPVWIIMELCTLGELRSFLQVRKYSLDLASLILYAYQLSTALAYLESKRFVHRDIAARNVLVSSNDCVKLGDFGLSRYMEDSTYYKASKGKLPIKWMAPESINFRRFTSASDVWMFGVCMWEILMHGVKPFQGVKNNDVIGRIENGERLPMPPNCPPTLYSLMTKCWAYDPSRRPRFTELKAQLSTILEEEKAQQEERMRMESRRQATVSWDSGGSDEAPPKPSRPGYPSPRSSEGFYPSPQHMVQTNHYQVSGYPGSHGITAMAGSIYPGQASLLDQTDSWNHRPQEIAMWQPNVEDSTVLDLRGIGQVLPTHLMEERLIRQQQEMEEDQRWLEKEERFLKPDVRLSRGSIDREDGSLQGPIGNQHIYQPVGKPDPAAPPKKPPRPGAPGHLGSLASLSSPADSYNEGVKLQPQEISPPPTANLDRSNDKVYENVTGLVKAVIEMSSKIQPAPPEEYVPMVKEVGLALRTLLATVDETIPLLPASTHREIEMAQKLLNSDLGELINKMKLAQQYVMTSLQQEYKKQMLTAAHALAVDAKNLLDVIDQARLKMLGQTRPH
Fibroblast growth factor 2 (Homo sapiens), sequence (P09038 whole entry, looked up): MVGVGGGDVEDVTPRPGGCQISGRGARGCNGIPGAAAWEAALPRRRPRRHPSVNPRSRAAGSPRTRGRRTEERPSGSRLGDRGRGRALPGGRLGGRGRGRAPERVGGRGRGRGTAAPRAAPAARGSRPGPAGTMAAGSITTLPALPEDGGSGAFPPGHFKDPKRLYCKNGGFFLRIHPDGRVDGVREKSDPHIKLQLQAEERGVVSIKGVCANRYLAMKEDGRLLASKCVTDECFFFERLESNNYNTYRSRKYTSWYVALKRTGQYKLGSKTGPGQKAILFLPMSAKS

Structure (SMILES) | composite z-score (Albumin (Bos taurus)) | composite Z-score [1] | composite z-score [2] | composite z-score [3] | composite z-score [4] | composite z-score [5] | composite z-score [6] | composite z-score (Sam68 (KHDRBS1)) | composite z-score [7] | composite z-score [8] | composite z-score [9] | composite z-score [10] | composite z-score [11] | composite z-score [12] | composite z-score [13] | composite z-score [14] | z-score [15] | composite z-score (Lefty1) | composite z-score [16] | z-score [17]
CC(C)[C@@H](C(=O)O)n1cc(C2(O)CCCCC2)nn1 | 0.641 | -0.283 (inactive) | 0.089 | -0.161 | 0.0232 | 0.303 | 0.0595 | 1.01 | -0.121 | 1.04 | 0.948 | 1.1 | 0.167 | 0.598 | 0.486 | 0.2 | 0.0494 | 0.528 | 0.0063 | 0.983 (inactive)
O=C1[C@H]2C=C(I)[C@H](C[C@@H]2OCCCCO)[C@@]12CO2 | -1.17 | 0.32 (inactive) | -0.0057 | -0.061 | 0.758 | 0.141 | 0.489 | 0.579 | -0.11 | -0.0969 | -0.276 | 0.0789 | 0.465 | -0.327 | 0.167 | -0.0868 | -0.106 | 0.115 | -0.428 | 0.291 (inactive)
COc1ccc([Si](C)(C)[C@H]2[C@H](CCO)O[C@@]3(C(=O)N(Cc4ccccc4)c4ccc(N5CCCCC5=O)cc43)[C@@H]2C)cc1 | 0.78 | 0.388 (inactive) | -0.0918 | -0.133 | 0.342 | 0.376 | 0.237 | 0.965 | 0.207 | 0.905 | 1.49 | 0.435 | 0.208 | 0.94 | 1.28 | 1.28 | 2.23 | 0.628 | 0.768 | -1.08 (inactive)
CCC(CC)C(O)C1C=CC2C(=O)N(c3ccccc3)C(=O)C2N1Nc1ccccc1 (stereo not given) | 0.803 | 0.62 (inactive) | 0.708 | 0.272 | 0.491 | 2.44 | 0.383 | 1.31 | 0.0429 | 1.16 | 1.51 | 1.25 | 0.633 | 1 | 1.06 | 0.514 | -0.117 | 0.858 | 1.03 | -1.9 (inactive)
NCCCCCNC(=O)[C@H]1C[C@H]2C(=O)N[C@@H](Cc3ccccc3)C(=O)N2[C@H]1c1cccc(OCCO)c1 | 0.862 | 1.11 (inactive) | 0.144 | 0.0409 | 0.438 | 0.24 | 1.07 | 0.474 | 0.723 | 0.883 | 0.614 | 0.624 | 0.163 | 0.962 | 1.07 | 0.159 | 1.07 | 0.0778 | 0.782 | -1.4 (inactive)
COCC(=C=CC[C@H](O)c1cccc(OCCO)c1)CCO | 0.663 | -0.0662 (inactive) | -0.0311 | -0.166 | 0.462 | 1.44 | -0.0637 | 0.431 | 0.247 | -0.042 | -0.115 | 0.0665 | -0.0436 | -0.535 | 1.32 | 0.131 | -0.0195 | 1.48 | -0.262 | 0.415 (inactive)
C=CCC(OC(C)=O)[C@@H]1[C@@H](N(Cc2ccc(-c3ccccc3)cc2)C(=O)Cc2ccc(F)cc2)c2cc(OCCCO)ccc2N1C(=O)c1ccc2ccccc2c1 (stereo not given in full) | -0.153 | -0.301 (inactive) | 0.119 | 0.0251 | 0.0176 | 0.361 | 0.225 | 0.112 | -0.132 | -1.04 | -0.264 | -0.0066 | 0.16 | -0.163 | 0.296 | 0.288 | 1.73 | 0.125 | -0.117 | -0.87 (inactive)
O=C(CS)NCCCCCNC(=O)[C@H]1C[C@H]2C(=O)NCC(=O)N2[C@H]1c1cccc(OCCO)c1 | -0.221 | -0.269 (inactive) | -0.249 | -0.164 | 0.728 | 0.0504 | -0.442 | -0.956 | 0.577 | 0.687 | -0.0298 | -0.864 | 0.319 | 0.0186 | 0.952 | 0.399 | -0.0613 | -0.0561 | -0.347 | 0.76 (inactive)
NCCCCCCNC(=O)[C@H]1C[C@H]2C(=O)N[C@@H](Cc3ccccc3)C(=O)N2[C@H]1c1cccc(OCCO)c1 | 0.845 | -0.336 (inactive) | 0.0657 | -0.0712 | 0.788 | 0.446 | 0.464 | 0.58 | -0.431 | 1.03 | 0.786 | 0.248 | 0.376 | 0.72 | 1.08 | -0.044 | 0.481 | 0.0358 | 0.961 | 0.0326 (inactive)
